Source: PubChem BioAssay (NCATS)
Results filed as inconclusive are left out. A call without a number means that no potency is given here. Active and inactive are the calls of the source. Calls come from the whole dose curve; as a rule, active = well fitted curve in the direction sought with a large enough effect; inconclusive = small, poorly fitted or top-dose-only effect, or another doubt; inactive = no such curve, though single readings can be large; an effect the other way counts as inactive or inconclusive.

Key:
[1] = P-glycoprotein substrates identified in KB-3-1 adenocarcinoma cell line, qHTS therapeutic library screen (AID 1346986); note: nearly all actives have a fitted effect of over 60% in size;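 note: potency is for cytotoxicity meaning loss of cell viability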
Summary of the method: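 Cells seeded 500/well in DMEM/10% FCS; compounds pinned in dose-response; 72 h incubation; CellTiter-Glo added, 5 min, luminescence. KB-8-5-11 run ±tariquidar to test reversal of P-gp resistance.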

[2] = P-glycoprotein substrates identified in KB-8-5-11 adenocarcinoma cell line, qHTS therapeutic library screen (AID 1346987); note: nearly all actives have a fitted effect of over 65% in size
Summary of the method: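 KB-8-5-11, a colchicine-selected P-gp-overexpressing KB-3-1 subline, was grown without colchicine for the assay. Cells were seeded at 500 cells/well, dosed in concentration-response and incubated 72 h at 37 degree C, 5% CO2. Viability was read by CellTiter-Glo luminescence.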
Potency is the fitted concentration of half-maximal effect.

| SMILES | Potency [1] | Potency [2] | outcome [1] | outcome [2] |
| --- | --- | --- | --- | --- |
| O=C(O)[C@H]1CCCC[C@H]1C(=O)N1CCc2ccccc2[C@H]1CN1C(=O)c2ccccc2C1=O | inactive | inactive |  |  |
| Nc1ccn([C@@H]2C(F)=C(CO)[C@@H](O)[C@H]2O)c(=O)n1 | 3.66 µM (active) | 10.3 µM (active) |  |  |
| CC(=O)OC1C=C(C(=O)O)C2(CO)CCC(C)C(C)(CCc3ccoc3)C2C1 (centres undefined) | inactive | inactive |  |  |
| O=C(/C=C/c1ccc(O)cc1)OCC1=C[C@@H](O)[C@@H]2C=CO[C@@H](O[C@@H]3O[C@H](CO)[C@@H](O)[C@H](O)[C@H]3O)[C@H]12 | inactive | inactive |  |  |
| CC1=C(CC(=O)O)c2cc(F)ccc2C1=Cc1ccc(S(C)(=O)=O)cc1 | inactive | inactive |  |  |
| OCC1=CC[C@@H]2C=CO[C@@H](O[C@@H]3O[C@H](CO)[C@@H](O)[C@H](O)[C@H]3O)[C@H]12 | inactive | inactive |  |  |
| C=C/C=C/[C@@H]1OC[C@H](/C=C/C=C/C)[C@H]1O | inactive | inactive |  |  |
| CC(C)=CCc1ccc(Oc2c(O)cc(C)cc2CO)c(C(=O)O)c1O | inactive | inactive |  |  |
| CC(=O)O[C@H](C[C@@H](C)[C@H]1C(=O)[C@H](O)[C@@]2(C)[C@@H]3CCC4C(C)(C)[C@@H](O[C@@H]5OC[C@H](O)[C@H](O)[C@H]5O)CC[C@@]45C[C@@]35CC[C@]12C)[C@@H]1OC1(C)C (some centres undefined) | inactive | inactive |  |  |
| CC(CCC1C(C(=O)O)=CC(=O)CC1(C)C)O[C@@H]1O[C@H](CO)[C@@H](O)[C@H](O)[C@H]1O (some centres undefined) | inactive | inactive |  |  |
| COc1cc(C2Oc3c(O)cc(CCCO)cc3C2CO)ccc1O[C@H]1O[C@H](C)[C@@H](O)[C@H](O)[C@@H]1O (some centres undefined) | inactive | inactive |  |  |
| CC(=O)O[C@@H]1[C@H](O[C@@H]2O[C@H](CO)[C@@H](O)[C@H](O)[C@H]2O)[C@@H](O[C@@H]2O[C@@H](C)[C@H](O)[C@@H](O[C@@H]3O[C@H](CO)[C@@H](O)[C@H](O)[C@H]3O)[C@H]2O)[C@H](OC(=O)C23CCC4(C)C(=CCC5C6(C)CC(O)C(O[C@@H]7O[C@H](C(=O)O)[C@@H](O)[C@H](O)[C@H]7O)C(C)(C(=O)O)C6CCC54C)C2CC(C)(C)CC3O)O[C@@H]1C (some centres undefined) |  |  | inactive [at 9.29 µM] | inactive [at 9.29 µM] |
| O=c1ccn(C2OC(CO)C(O)C2O)c(=O)[nH]1 (centres undefined) | inactive | inactive |  |  |
| CC(C#N)C(C)O[C@@H]1O[C@H](CO)[C@@H](O)[C@H](O)[C@H]1O (some centres undefined) | inactive | inactive |  |  |
| CO/N=C(/C(=O)N[C@@H]1C(=O)N2C(C(=O)O)=C(CSC(=O)c3ccco3)CS[C@H]12)c1csc(N)n1 | inactive | inactive |  |  |
| O=C1N(CC2CCCCN2)CCN1c1ccccc1 (centres undefined) | inactive | inactive |  |  |
| CCC(C)(O)C(O)C(=O)OCc1ccc(O[C@@H]2O[C@H](CO)[C@@H](O)[C@H](O)[C@H]2O)cc1 (some centres undefined) | inactive | inactive |  |  |
| CC1=C2C3OC(=O)C(C)C3(O)CCC2(C)CCC1=O (centres undefined) | inactive | inactive |  |  |
| CC1CC(O)C2(C)C(C(=O)O)=CCCC2C1(C)CCc1ccoc1 (centres undefined) | inactive | inactive |  |  |
| CC(=O)OC[C@]12[C@H](OC(C)=O)C(=O)[C@@H]3[C@@H](OC(C)=O)[C@@]14O[C@@]3(C)COC(=O)c1cccnc1[C@@H](C)[C@H](C)C(=O)O[C@@H]([C@H](OC(C)=O)[C@@H]2OC(C)=O)[C@]4(C)O | inactive | inactive |  |  |
| CCn1c2ccccc2c2cc(CNC)ccc21 | inactive | inactive |  |  |
| NCCOCCOCCNC(=O)Cc1ccc(Nc2nc(NCc3ccc(F)cc3)nc(NCC3CCCCC3)n2)cc1 | inactive | inactive |  |  |
| CC(=O)O[C@H]1C[C@@H]2[C@]3(CC[C@]4(C)[C@@H](C5(C)CCC(C(C)(C)O)O5)[C@@H](O)C[C@@]24C)C[C@@]32CC[C@H](O[C@@H]3OC[C@@H](O)[C@H](O)[C@H]3O)C(C)(C)[C@H]12 (some centres undefined) | inactive | inactive |  |  |
| C=C1C(=O)O[C@H]2[C@H]1[C@@H](OC(=O)C(C)CO)C[C@@]1(C)[C@H](O)CCC(=O)[C@H]21 (some centres undefined) | inactive | inactive |  |  |
| C=C1C[C@]23C[C@H]1CC[C@H]2[C@@]12C=C[C@H](O)[C@@](C)(C(=O)O1)[C@H]2[C@@H]3C(=O)O | inactive | inactive |  |  |
| C[C@@H]1CC[C@H]2C(C)(C)[C@H](O)[C@H](O)C[C@]2(C)[C@@]12Cc1c(O)cc3c(c1O2)CNC3=O | inactive | inactive |  |  |
| CCOc1nc2cccc(C(=O)O)c2n1Cc1ccc(-c2ccccc2-c2noc(=O)[nH]2)cc1 | inactive | inactive |  |  |
